# Data from PubChem BioAssay (NCI).
# The panel holds about 83,000 compounds, 20% with a hit somewhere; the sample as a whole holds those more often.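 Values shown are percent growth following 48 h exposure of cells in 96-well plates to a single concentration of compound; below 10 was considered active.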 Values without a mark were called inactive. Activity calls are given as the source filed them.
# Tests used:
# Experiment in all cases: NCI-60 one-dose screen, 48 h (100 = growth as untreated, 0 = no growth, -100 = all killed)
# Details in all cases: 10 µM unless noted
# BT-549 breast = test system: BT-549 breast
# MDA-MB-435 melanoma = test system: MDA-MB-435 melanoma
# SW-620 colon = test system: SW-620 colon
# MCF7 breast = test system: MCF7 breast
# HCT-116 colon = test system: HCT-116 colon
# HCC-2998 colon = test system: HCC-2998 colon
# KM12 colon = test system: KM12 colon
Compound,growth (BT-549 breast),growth (MDA-MB-435 melanoma),growth (SW-620 colon),growth (MCF7 breast),growth (HCT-116 colon),growth (HCC-2998 colon),growth (KM12 colon)
O=C(N/N=C/c1ccc[nH]1)c1[nH]c2ccc(Br)cc2c1-c1ccccc1,-12.5% (active),2.21% (active),22.8%,3.98% (active),0.0164% (active),17.2%,10.4%
Cc1ccc(-c2nc(C(Cl)Cl)nc3cc(-c4ccccc4)nn23)cc1,53.6%,16.1%,-40.3% (active),25.4%,11.8%,-55.8% (active),-6.93% (active)
COC(=O)C(Cc1ccccc1)NS(=O)(=O)/N=C1\NC(=O)NC1=C(Cl)Cl (stereo unspecified),95.6%,105%,98.9%,29.1%,77.3%,113%,9.49% (active)
N#Cc1nc(-c2ccccc2)oc1N1CC[C@@H](CO)C1,117%,99%,99%,70.5%,103%,110%,111%
CSc1ccc2c(c1)N(C(=O)/C(C#N)=C/c1c[nH]c3ccccc13)c1ccccc1S2,55.8%,11.7%,34.5%,23.1%,24.3%,,24.5%
CCOC(=O)c1sc(N)c(C(=O)OCC)c1C,59.9%,81.2%,71.6%,57.9%,52.8%,,69.1%
Cc1c(NC(=O)CSc2nc3sc4c(c3c(=O)n2-c2ccc(Cl)cc2)CCCC4)c(=O)n(-c2ccccc2)n1C,93.2%,88.3%,90.6%,77.3%,107%,110%,98.7%
COc1ccc(-n2c(SCC(=O)Nc3ccc(-c4nc5ccccc5[nH]4)cc3)nc3ccccc3c2=O)cc1,-65% (active),-14.4% (active),,-49.2% (active),-39.6% (active),34.8%,18.7%
O=C(NNc1nc2cc(F)ccc2n2c(CN3CC4(COC4)C3)ccc12)c1cnccn1,36.4%,35.2%,,13.6%,22%,57.3%,23%
C[C@@H](Nc1c(C#N)cnc2ccc(-c3cnc(N)nc3)cc12)c1ccccc1,-14.1% (active),11%,,10.9%,5.6% (active),32%,18.6%
NC(=O)c1cc(-c2ccc3ncnc(N4CCc5cc(F)c(Cl)cc54)c3c2)cnc1N,-13.5% (active),25.2%,,11%,19.3%,37.5%,29.9%
O=C1Nc2cc(Cl)ccc2/C1=C\c1ccc(OCc2ccc(Br)cc2F)cc1,-69.3% (active),-37.7% (active),,9.35% (active),-95% (active),17%,-31.9% (active)
Clc1ccc2c(OCCCN3CCOCC3)c3oc4ccccc4c3nc2c1,80.1%,33.2%,,10.4%,17.7%,46%,33.1%
O=C(CN1C(=O)/C(=C/c2ccccc2)SC1=S)N1CCOCC1,97.5%,96.2%,,80.8%,98.3%,112%,100%
CN(C)CCCNc1c2ccc(Cl)cc2nc2c1oc1ccc(Cl)cc12,79.9%,-74.3% (active),,-76.4% (active),-93.7% (active),-85.1% (active),-56.3% (active)
O=C(Nc1nc2ccc(O)cc2s1)c1cccc(C(F)(F)F)c1,84.4%,44.7%,,73.7%,57.6%,,42.7%
C=CCn1c(SCC(=O)c2ccc(Br)cc2)nnc1-c1c[nH]c2ccccc12,106%,108%,,97.9%,93.5%,104%,102%
Nc1c(C(=O)c2ccc(Br)cc2)oc2nc(-c3cnccn3)cc(-c3cccs3)c12,103%,102%,,77.6%,96.8%,113%,99.8%
CCOC(=O)c1sc(NCC(=O)Nc2cccc([N+](=O)[O-])c2)c(C(=O)OCC)c1C,-19.3% (active),-82% (active),,-4.78% (active),0.39% (active),,-9.01% (active)
O=C(N/N=C/c1ccc([N+](=O)[O-])s1)c1[nH]c2ccc(Br)cc2c1-c1ccccc1,-19% (active),-35.3% (active),,7.64% (active),-7.92% (active),0.797% (active),12.8%

Compound,growth (BT-549 breast),growth (MDA-MB-435 melanoma),growth (SW-620 colon),growth (MCF7 breast),growth (HCT-116 colon),growth (HCC-2998 colon),growth (KM12 colon)
O=c1[nH]c2ccccc2cc1CSc1ccccc1Nc1nccc(-c2ccc(C(F)(F)F)cc2)n1,112%,74.6%,,40.3%,43.4%,90.4%,79.3%
CCOC(=O)c1c(Nc2ccccc2)nn2c(N)c(C#N)c(-c3ccc(Cl)cc3)nc12,96.7%,70.3%,,65.2%,59.9%,83.5%,64.1%
COc1ccc(/C=N/NC(=O)c2[nH]c3ccc(Br)cc3c2-c2ccccc2)o1,-15.5% (active),-16.9% (active),,9.83% (active),-18.8% (active),21.3%,6.83% (active)
Fc1ccc(-c2cc3nc(C(Cl)Cl)nc(-c4ccc(Cl)cc4)n3n2)cc1,72.4%,25.8%,,16.5%,11.7%,-60.4% (active),-17.1% (active)
O=C1C2=C(C(=O)c3c(O)cccc31)C(c1ccco1)c1sc(=O)[nH]c1S2 (stereo unspecified),-96.8% (active),,13%,-14.2% (active),-2.88% (active),4.16% (active),
Cc1nc(-c2cc3ccccc3oc2=O)ccc1C(=O)/C=C/c1ccc(N2CCOCC2)cc1,76.9%,-21.1% (active),,51.6%,89.1%,83.9%,68.9%
O=C(CSc1nc2sc3c(c2c(=O)n1-c1ccc(Cl)cc1)CCCC3)N/N=C/c1ccc(F)cc1,116%,86.9%,,74.7%,99.7%,112%,90.1%
CCOC(=O)c1c(Nc2ccccc2)nn2c(N)c(C#N)c(-c3ccccc3)nc12,95%,75.3%,,60.1%,78.3%,97%,77.7%
CC1=C(C)C(=O)C(Nc2cccc(C(F)(F)F)c2)=C(Cl)C1=O,121%,98.5%,17.1%,35.4%,33.9%,,67.2%
C#Cc1nc(C2=C(C)C(OC(C)=O)/C(=N/OC(C)=O)C2)cs1 (stereo unspecified),-74.3% (active),88.9%,,25.9%,19.9%,105%,-19.7% (active)
CCCC(=O)NC(c1cccc(N(C)C)c1)c1cc(C)c2cccnc2c1O (stereo unspecified),78.4%,77.6%,,35.3%,22.7%,57.9%,54.9%
COc1ccc(COc2ccc(/C=C3/C(=O)Nc4cc(Cl)ccc43)cc2)cc1,102%,97.6%,,82.1%,101%,100%,101%
C=CCn1c(SCC(=O)c2ccccc2)nnc1-c1c[nH]c2ccccc12,109%,105%,,97.2%,97.5%,111%,112%
c1ccc2c(NCCCN3CCOCC3)c3oc4ccccc4c3nc2c1,3.61% (active),-11.9% (active),,0.0447% (active),-20.1% (active),-28% (active),2.04% (active)
COc1cc(/C=C/C(=O)c2ccc(C(F)(F)F)cc2)ccc1Oc1nc(NCCO)nc(N2CCOCC2)n1,92.9%,78.9%,,17%,-18.5% (active),104%,62.4%
O=C(CCN1C(=O)/C(=C/c2ccccc2)SC1=S)N1CCOCC1,104%,81.9%,,40.9%,89.6%,112%,84.3%
Cc1nc(-c2cc3ccccc3oc2=O)ccc1C(=O)/C=C/c1ccccn1,82.5%,70.8%,,8.39% (active),-21% (active),66.6%,6.06% (active)
COc1ccc(NC2=CC(=O)C(C)=C(C)C2=O)cc1,119%,7.8% (active),,71.9%,80.6%,,101%
NS(=O)(=O)c1ccc(Nc2nc(SCC(=O)c3ccc(Cl)cc3)nc3ccccc23)cc1,112%,97.5%,,83%,101%,123%,87%
Cc1cc2nc3c4cc(Cl)ccc4n(CC(=S)NCCN(C)C)c3nc2cc1C,75%,-92.4% (active),,-81.5% (active),-94.2% (active),-82.9% (active),-60.2% (active)
